In the library only some 7.6% were active in any assay of this set; here they are far more common.
RORgamma inh – inhibitors of mouse ROR gamma transcriptional activity. P51450. Drosophila S2 Gal4-RORgamma UAS-luciferase reporter, 20 h. Potency, µM (doses to about 53.6 µM), inactives show at the highest dose activity change, negative = inhibition, most hits filed as inhibitors. hit rate 5.4% among 310,000. AID 2551; also: potency is read from the fitted curve at half-maximal effect; % is scaled to controls: 0 for no effect and ±100 for the full control effect; nearly all actives have a fitted effect of over 60% in size
Target sequence (P51450 whole entry, looked up, the tested form may be a part): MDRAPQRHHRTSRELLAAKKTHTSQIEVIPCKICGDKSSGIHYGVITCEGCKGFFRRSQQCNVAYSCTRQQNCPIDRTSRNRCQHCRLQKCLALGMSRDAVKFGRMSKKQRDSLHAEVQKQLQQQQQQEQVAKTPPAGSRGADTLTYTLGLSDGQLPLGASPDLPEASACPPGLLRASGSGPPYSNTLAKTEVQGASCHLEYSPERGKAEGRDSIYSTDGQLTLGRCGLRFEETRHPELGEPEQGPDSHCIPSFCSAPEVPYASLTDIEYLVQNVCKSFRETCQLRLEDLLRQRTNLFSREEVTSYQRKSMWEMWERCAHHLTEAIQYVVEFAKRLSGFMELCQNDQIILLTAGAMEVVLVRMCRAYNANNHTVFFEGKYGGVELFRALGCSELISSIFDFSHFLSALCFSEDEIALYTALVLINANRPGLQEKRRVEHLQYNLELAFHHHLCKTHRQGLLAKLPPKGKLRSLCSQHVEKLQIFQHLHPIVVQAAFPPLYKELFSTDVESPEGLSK
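Drosophila Schneider cells stably carrying a metallothionein-driven Gal4 DBD–ROR gamma fusion and a UAS-Photinus luciferase reporter were exposed to compound for 1 hr, then induced with copper sulfate (700 uM final) for 20 hr at ambient temperature before luminescence reading.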
ELG1 repair inh – inhibitors of ELG1-dependent DNA repair in HEK293T cells. hit rate 2.3% among 330,000. HEK293T ELG1-luciferase reporter, luminescence, 16 h; DNA damage induced by 5-fluorouridine. Potency, µM (titrated, usually from 46.1 µM), inactives show at the top dose activity change, negative = inhibition, most hits filed as inhibitors; also: potency is read from the fitted curve at half-maximal effect; % is scaled to controls: 0 for no effect and ±100 for the full control effect; nearly all actives have a fitted effect of over 55% in size
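DMSO vehicle served as the neutral condition. Each well held 2,000 cells given 5-fluorouridine plus compound; after 16 hr at 37 °C/5% CO2, ONE-Glo was added and luciferase measured 30 min later.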
VP16 counter – inhibits Gal4-VP16 luciferase reporter, ROR gamma counter-screen; Drosophila S2 Gal4-VP16 UAS-luciferase, luminescence, 20 h; hit rate 3.5% among 310,000; AID 2546; Potency, µM (series often up to 53.6 µM), for the others: at the highest dose activity, negative = inhibition, usual class: inhibitors;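 also: Gal4-VP16 expression switched on by copper sulfate through the metallothionein promoter; potency is read from the fitted curve at half-maximal effect; % is scaled to controls: 0 for no effect and ±100 for the full control effect; nearly all actives have a fitted effect of over 50% in size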
BRCA1 expr up – activators of BRCA1 expression; Potency, µM (doses to about 46.1 µM), without a hit: top-dose activation, hits mostly activators; MCF7-BRCA1-FFLuc reporter, luminescence, 48 h; response scale: scaled: vehicle 0%, 10 µM genistein 100%; hit rate 1.1% among 380,000; also: potency is read from the fitted curve at half-maximal effect; nearly all actives have a fitted effect of over 80% in size
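Luminescence from a BRCA1-driven firefly luciferase in MCF7 cells was read after 48 h compound exposure at 37 C. Data normalized against DMSO and a 10microM genistein activation control, then curve-fitted across the titration.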
p53 reactivator – restores transcriptional activity of mutant p53 | H1299 p53-A138V BP100-luciferase reporter, luminescence, 24 h | Potency, µM (series often up to 92.2 µM), inactives show top-dose activity change, positive = activation, most hits filed as activators | hit rate 0.063% among 320,000; also: potency is read from the fitted curve at half-maximal effect; % of control where 0% means no effect; nearly all actives have a fitted effect of over 45% in size
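p53-null H1299 cells stably carrying temperature-sensitive p53-A138V and a BP100-luciferase reporter were pinned with compounds (4-point, 1:5 series) and held 24 hrs at 37 deg C. Luminescence was read 10 min after detection reagent.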
Giardia killer – Giardia lamblia killing. Giardia lamblia trophozoite viability. activity change, % at 7.66 µM, hits read low. hit rate 0.15% among 340,000. AID 540267; in the data active = activity change below about -80%; inconclusive = between about -30% and that limit;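 also: parasites exposed to compound for two days anaerobically before the ATP read; % is scaled to controls: 0 for no effect and ±100 for the full control effect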
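Giardia trophozoites, 100 cells per well, were exposed to compounds for 48 hrs at 37 deg C under anaerobic conditions; viability was then read as ATP content by bioluminescence after 15-30 min at room temperature.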
Numbers without * were called inactive; u = inconclusive; x = not tested or not shown; [ ] = another dose, or the depositor's remark. Unless noted, calls follow the shape of the dose curve; as a rule, active = well fitted curve in the direction sought with a large enough effect; inconclusive = small, poorly fitted or top-dose-only effect, or another doubt; inactive = no such curve, though single readings can be large; an effect the other way counts as inactive or inconclusive.

SMILES	RORgamma inh	ELG1 repair inh	VP16 counter	BRCA1 expr up	p53 reactivator	Giardia killer
CC(CC(=O)c1cccs1)CC(=O)c1cccs1	4.2%	u	-1.9%	12.6µM*	u	-19.5
CN(CC(=O)Nc1cc(Cl)ccc1Cl)C1CCS(=O)(=O)C1 (centres undefined)	x	7.5%	x	4.4%	-11.5%	-12.1
COc1ccc(Nc2ncnc3sccc23)cc1	-0.5%	u	-1.3%	7.08µM*	u	-29.9
Cn1c(=O)c2c(nc(NCc3ccco3)n2Cc2ccc(Cl)cc2Cl)n(C)c1=O	u	u	6.31µM*	-28.4%	u	-2.7
Cc1cccc(C(=O)N2CCN(c3ncnc4c3cnn4-c3ccccc3)CC2)c1	u	14.6µM*	-15.9%	-21.8%	-6.0%	6.6
CCc1cccc(NC(=S)N2CCC(c3ccccc3)C2)c1 (centres undefined)	7.08µM*	u	10µM*	113.1%	21.6%	-0.6
O=C(OCc1ccc(F)cc1)c1cc(=O)c2ccccc2o1	3.4%	1.4%	-5.5%	4.2%	11.4%	-8.7
O=C(NC(NC(=S)Nc1ccccc1Cl)C(Cl)(Cl)Cl)c1cccc(Cl)c1 (centres undefined)	u	u	12.6µM*	-95.2%	8.0%	-11.4
Cc1ccc(N2CC(C)Cn3c2nc2c3c(=O)[nH]c(=O)n2C)cc1C (centres undefined)	4.3%	9.2µM*	4.2%	-52.9%	-5.0%	5.2
COc1ccccc1NC(=O)c1cc(-c2cc(OC)c(OC)c(OC)c2)nc2ccccc12	0.4%	u	u	-53.0%	-8.6%	20.5
CCN(CC(=O)Nc1ccc(NC(C)=O)cc1)C(=O)/C=C/c1cccs1	-4.1%	12.2%	1.0%	-14.1%	-3.5%	15.9
COc1ccc2c(c1)O[C@H](c1ccc3c(c1)OCO3)[C@@H](OC(=O)NCCc1ccc(OC)c(OC)c1)C2=O	3.1%	x	-10.5%	x	x	x
Cc1cc(SCC(=O)N2CCC(c3noc4ccc(F)cc34)CC2)nc2ccccc12	9.8%	20.6µM*	1.1%	-1.1%	-7.6%	-3.8
Cc1ccc(-c2nnc(Cc3ccc([N+](=O)[O-])cc3)o2)cc1	0.282µM*	u	u	u	9.1%	-21.6
COc1cc(NC(=S)NCCCO)c(OC)cc1Cl	-34.9%	-10.9%	13.8%	-2.2%	-2.8%	15.9
CCOc1ccc(S(=O)(=O)N2CCN(CC(O)COc3cccc([N+](=O)[O-])c3)CC2)cc1 (centres undefined)	33.8%	14.6µM*	4.6%	-25.1%	4.2%	1.9
O=C(C1=C(O)C(=O)N(CCN2CCOCC2)C1c1cccc([N+](=O)[O-])c1)c1cccs1 (centres undefined)	7.7%	6.0%	13.6%	-1.4%	2.0%	-2.7
Cc1ccc(NC(=O)N2CCC(c3ccccc3)C2)cc1C (centres undefined)	-32.0%	u	-10.7%	2.82µM*	18.2%	1.4
Cc1cc(O)c(C(C)(C)C)cc1Sc1cc(C(C)(C)C)c(O)cc1C	10µM*	x	u	x	x	x
Cc1ccccc1Oc1cc(-n2ncc(Cl)c(Cl)c2=O)ncn1	1.12µM*	5.8µM*	3.16µM*	-106.4%	-20.8%	-16.6
CCOC(=O)c1cccc(NS(=O)(=O)Cc2ccccc2)c1	17.8%	18.7%	-1.7%	2.9%	-7.4%	u
NC(=O)CSc1nnc(-c2cc3ccccc3o2)n1Cc1ccccc1	u	-26.5%	0.7%	-19.3%	-10.3%	-5.9
CCCCCCC(c1c(C)n(C)n(-c2ccccc2)c1=O)c1c(C)n(C)n(-c2ccccc2)c1=O	-16.3%	u	-3.4%	-6.3%	-16.7%	-3.1
CCC(=O)NC(=S)NNC(=O)c1ccccc1[N+](=O)[O-]	17.8µM*	-1.6%	-14.5%	-0.6%	-0.5%	-22.2
S=c1[nH]nc(Cc2cccc3ccccc23)n1-c1ccccc1	3.16µM*	-4.1%	7.08µM*	9.1%	-2.3%	7.3
SMILES	RORgamma inh	ELG1 repair inh	VP16 counter	BRCA1 expr up	p53 reactivator	Giardia killer
CCN(CC)CCCNC(=O)CCC(=O)NNc1nc2ccccc2c2nc(C)nn12	17.8µM*	20.7%	u	-18.0%	3.3%	-16.0
COc1ccc(/C=N\NC(=O)c2ccccc2)cc1COc1ccccc1	u	u	u	-28.1%	-10.5%	-14.0
CCc1ccc(NC(=O)C(=S)NC2CCCCC2)cc1	1.5%	u	-12.8%	2µM*	20.3%	-27.2
Cc1ccc(SCc2c(C(=O)N/N=C/c3cccs3)nnn2-c2nonc2N)cc1	x	x	x	-47.1%	x	x
O=[N+]([O-])c1cc(-c2ncccn2)c([N+](=O)[O-])s1	3.98µM*	u	7.08µM*	-101.7%	-13.6%	8.8
COc1ccccc1C1=NC(c2ccc(F)cc2)N=C1C (centres undefined)	18.8%	-5.8%	-5.1%	12.6µM*	17.0%	u
CCOc1ccc(N=Cc2c(C)[nH]n(-c3nc4ccccc4[nH]3)c2=O)cc1	14.1µM*	u	u	-28.5%	u	-19.4
Cc1ccccc1C(=O)N1CCN(c2ccc(NC(=O)c3ccc4c(c3)OCO4)cc2)CC1	u	5.8µM*	-5.5%	-51.2%	-5.7%	2.8
COc1ccc(-n2ncc(C(=O)N3CCN(c4ccc(F)cc4)CC3)c2C)cc1	29.4%	20.6µM*	0.3%	-8.3%	-2.7%	-2.6
COc1ccc2nc(SCC(=O)NCC3CCCO3)c(C#N)cc2c1 (centres undefined)	-31.9%	u	7.1%	19.3%	18.9%	22.2
COc1ccccc1C(=O)NNC(=O)C(=O)Nc1ccc(C)cc1	11.2µM*	-4.8%	3.0%	-33.6%	-0.4%	0.1
S=C(Nc1ccccc1)N1CCOCC1	-25.6%	9.3%	-1.6%	-4.3%	0.1%	-15.5
O=C(C1CCCCC1)N1CCN(c2ccnc3cc(Cl)ccc23)CC1	-44.2%	11.6µM*	u	-46.6%	-3.8%	11.6
COc1ccc(-c2cc(-c3ccc(Cl)cc3)n[nH]2)c(O)c1	8.91µM*	u	u	u	u	-14.9
CC(/C=C/c1ccccc1)=N\Nc1ccccc1[N+](=O)[O-]	28.2%	u	-3.2%	83.8%	12.4%	9.0
CN(Cc1cccc(F)c1)C(=O)c1cc(=O)[nH]c2ccccc12	-0.2%	14.6%	-6.5%	-2.3%	2.0%	1.9
CCOC(=O)C(Cc1ccnc2ccccc12)=NO	x	x	x	-22.1%	x	15.1
c1ccc(CSc2n[nH]c(-c3ccco3)n2)cc1	43.0%	u	-27.4%	11.2µM*	u	-13.5
O=[N+]([O-])c1cc([N+](=O)[O-])c2cc(-c3cccnc3)[nH]c2c1	x	x	x	-9.8%	x	u

Screening data from PubChem.
